The list is not random: actives were taken first. Their share in the collection is about 3.3%.
USP1 inh – USP1/UAF1 (human) deubiquitinase inhibition. recombinant USP1/UAF1, Ub-Rhodamine cleavage fluorescence. AID 743255. O94782. Potency, µM (top dose mostly 57.1 µM), inactives show top-dose activity change, negative = inhibition, usual class: inhibitors. actives 0.23% (n = 390,000); further: potency means the concentration at half of the fitted maximal effect; nearly all actives have a fitted effect of over 60% in size
Target sequence (O94782 whole entry, looked up): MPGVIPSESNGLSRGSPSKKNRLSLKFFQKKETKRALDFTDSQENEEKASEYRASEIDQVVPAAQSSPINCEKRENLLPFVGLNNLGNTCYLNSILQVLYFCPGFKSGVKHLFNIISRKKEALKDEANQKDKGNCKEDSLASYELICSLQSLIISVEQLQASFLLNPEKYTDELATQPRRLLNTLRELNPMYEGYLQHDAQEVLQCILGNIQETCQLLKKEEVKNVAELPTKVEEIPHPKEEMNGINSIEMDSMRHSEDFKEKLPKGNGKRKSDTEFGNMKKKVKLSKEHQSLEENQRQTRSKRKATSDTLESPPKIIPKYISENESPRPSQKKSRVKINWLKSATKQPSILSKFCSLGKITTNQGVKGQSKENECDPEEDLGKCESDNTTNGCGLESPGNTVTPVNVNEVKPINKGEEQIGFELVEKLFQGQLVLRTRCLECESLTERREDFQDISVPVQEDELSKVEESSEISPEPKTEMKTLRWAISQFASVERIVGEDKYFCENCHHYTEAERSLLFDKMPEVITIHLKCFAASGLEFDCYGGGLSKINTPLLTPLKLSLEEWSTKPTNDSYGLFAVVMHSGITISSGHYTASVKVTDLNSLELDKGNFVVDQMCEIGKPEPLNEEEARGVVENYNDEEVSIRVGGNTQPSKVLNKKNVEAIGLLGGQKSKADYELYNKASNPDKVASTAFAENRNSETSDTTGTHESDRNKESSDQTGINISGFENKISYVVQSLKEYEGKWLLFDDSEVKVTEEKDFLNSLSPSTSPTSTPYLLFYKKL
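In this screen, compounds sit with the deubiquitinase complex (1nM) for 15 min at room temperature before Ub-Rho is added at 150nM final. Fluorescence rise is then followed for 6 reads every 60 seconds.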
USP2a block – blocks human ubiquitin-specific protease USP2a; actives 0.01% (n = 330,000); Potency, µM (titrated, usually from 38.3 µM), without a hit: at the top dose activity change, negative = inhibition, hits mostly inhibitors; O75604; USP2 core, Ub-CHOP2 coupled fluorogenic reporter, 485/531;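 further: potency means the concentration at half of the fitted maximal effect; plate controls were DMSO wells for no effect and full inhibition by NEM control for full effect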
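Cell-free coupled assay: 10nM USP2 core preincubated 30min RT with compound in Tris-HCl pH 8.0/CaCl2/CHAPS buffer, then 25nM Ub-CHOP2 and 25nM reporter substrate; fluorescence (Ex 485/Em 531) read after 60min RT, normalized to NEM inhibition, concentration-response curves fitted.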
WRN inhibitor – inhibitors of human WRN helicase. Q14191. WRN helicase unwinding, fluorescent forked duplex, kinetic. Potency, µM (highest dose often 114 µM), without a hit: top-dose activity change, negative = inhibition, most hits filed as inhibitors. actives 0.46% (n = 360,000); further: potency means the concentration at half of the fitted maximal effect; nearly all actives have a fitted effect of over 55% in size
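Kinetic red-fluorescence monitoring (525/598 nm) tracks WRN helicase activity after 100 nM fluorophore-quencher forked duplex and 2 mM ATP are added to 20 nM enzyme pretreated 15 min at room temperature with compound.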
PLK1 PBD inh – inhibitors of human PLK1 polo-box domain binding; actives 2.8% (n = 360,000); Potency, µM, without a hit: max response, negative = inhibition, most hits filed as inhibitors; P53350; Plk1 PBD binding of FITC phosphopeptide, fluorescence polarization; further: potency means the concentration at half of the fitted maximal effect; series mostly up to about 57 µM; nearly all actives have a fitted effect of over 65% in size
PI5P4Ka inh – PI5P4K alpha (human) kinase inhibition; P48426; PI5P4Kalpha enzyme, ADP-Glo luminescence, 60 min; active compounds read low; max response, %; actives 1.2% (n = 330,000); active means max response of -50% or lower; inconclusive means between -30% and -50%; inactive means -30% or higher; further: value at the top dose of about 77 µM
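ADP-Glo luminescence end-point read after a 60 min room-temperature kinase reaction of PI5P4Kalpha plus substrate, initiated with ATP at 5 microM final. Buffer: 0.038 M HEPES pH 7.4, EGTA, 0.1% CHAPS, 5% DMSO.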
An asterisk follows results filed as active; ? = inconclusive; · = not tested or not shown; [ ] = remark or other dose. Unless noted, the call rests on the fitted dose curve; in most records, active means well fitted curve in the direction sought with a large enough effect; inconclusive means small, poorly fitted or top-dose-only effect, or another doubt; inactive means no such curve, though single readings can be large; an effect the other way counts as inactive or inconclusive. Unless noted, on the % scale 0 is the no-effect control and ±100 the full control effect.

SMILES | USP1 inh | USP2a block | WRN inhibitor | PLK1 PBD inh | PI5P4Ka inh
CC(C)(C)NC(=O)NC(=O)CN1CCN(C(c2ccccc2)c2ccccc2)CC1 | -14% | -2% | -8% | -2% | 1
Cc1cccc(OCC(=O)N2CCC(c3nc4ccccc4o3)CC2)c1C | -14% | · | · | · | ·
COCCN=c1scc(-c2cccs2)n1/N=C/c1ccc(O)c(O)c1O | -11% | -1% | -36%[57.1 µM] | 7.5µM* | ?
CCN(CC)CCOc1ccc(Br)cc1 | -1% | 0% | -4% | -6% | ·
Cc1cn2c(N)c(C=C3C=C(Cl)C(=O)C(Cl)=C3)c(=O)nc2s1 | ? | 1% | -7% | 15% | -78*
O=C(Nc1ccccc1)/C(=C\c1ccc2c(c1)OCO2)NC(=O)c1ccco1 | -14% | 8% | -10% | 24µM* | ·
COc1ccc(C(=O)Nc2ccc(S(=O)(=O)NC(C)=O)cc2)cc1[N+](=O)[O-] | -21% | 0% | -4% | -9% | -16
Cn1cc(/C=N/NC(=O)c2cc3cc(Br)ccc3o2)c2ccccc21 | -16% | 1% | -6% | 5% | -13
Cc1ccc(N2C(=O)CC(N(O)C3CC(=O)N(c4ccc(C)cc4)C3=O)C2=O)cc1 (stereo not given) | -12% | 2% | -1% | -5% | 0
COCCCNc1c2c3c(cccc3[nH]c1=O)C(=O)c1ccccc1-2 | 4.5µM* | ? | 28µM* | 0.38µM* | -30
Cc1ccc(/C=C/C(=O)NCc2ccccn2)o1 | -17% | 1% | 50µM* | ? | -64*
O=c1[nH][nH]c2c(N=Cc3ccccc3O)ccc(F)c12 | 28µM* | 1% | 14µM* | 11µM* | -103*
COc1cccc(CNC(=O)c2ccc(CS(=O)Cc3ccc(Cl)cc3)o2)c1 (stereo not given) | 6% | · | · | · | ·
Cc1nn(-c2ccc(N3CCCC3)nn2)c(C)c1CCC(=O)NCc1ccc(F)cc1 | -24% | · | · | · | ·
Cc1cc(C)c(Cn2c(=O)n(CCCC(=O)NCc3ccc4c(c3)OCO4)c(=O)c3sccc32)c(C)c1 | -26% | · | · | · | ·
O=C(N/N=C/C(Cl)=C/c1ccc([N+](=O)[O-])cc1)C(=O)Nc1ccccc1C(=O)O | -9% | 3% | ? | -24% | -50*
O=C(CCl)N1c2ccccc2SCC1c1ccccc1 (stereo not given) | ? | -1% | -17% | 3µM* | 1
CCOC(=O)/C=C/[C@H]1CCc2cccc(Cl)c2O1 | 11% | 1% | -7% | 21µM* | 2
Cc1nc(C(=O)Nc2ccccc2)sc1C(=O)Nc1ccccc1 | -12% | -2% | -15% | 27µM* | -25
S=c1[nH]nc(C2CCCCC2)n1/N=C/c1ccccc1Br | -27% | -2% | -33% | 12µM* | -11
CC1C(=O)CCC1(C(=O)O)c1ccccc1 (stereo not given) | 5% | 2% | 4% | 24µM* | -18
Oc1ccccc1-c1cc(-c2ccco2)[nH]n1 | -15% | 2% | -14% | -3% | ·
O=S(=O)([O-])CCC[N+]1(CC#Cc2ccccc2)CCCCC1 | -16% | 0% | 1% | 4.7µM* | ?
N=c1c(S(=O)(=O)c2ccccc2)cc2c(=O)n3ccccc3nc2n1C1CCCCC1 | -21% | · | 7% | 21µM* | -3
O=C1CC(=O)OC(c2ccc([N+](=O)[O-])cc2)O1 | -6% | · | -29% | 6µM* | 1
SMILES | USP1 inh | USP2a block | WRN inhibitor | PLK1 PBD inh | PI5P4Ka inh
CCOC(=O)C1CCN(C(=O)CC(NS(=O)(=O)c2ccc(OC)cc2)C(C)C)CC1 (stereo not given) | -15% | -9% | 9% | 3.8µM* | ?
COc1ccc(OCc2nnc(SCC(=O)N(C)Cc3ccccc3)n2N)cc1 | -9% | -1% | -25% | 11µM* | -26
CC1=CCC2C(=O)N(c3ccc(C(=O)N4CCCCCC4)cc3)C(=O)C2C1 (stereo not given) | -16% | 2% | 2% | 17µM* | 0
CCN(CC)C(=O)c1ccc2c(c1)N(Cc1ccc(C(F)(F)F)cc1)C(=O)c1ccccc1S2 | -32% | · | · | · | ·
COCCOC(=O)c1c(C)n(C)c2ccc(OC(=O)c3c(OC)cccc3OC)cc12 | -22% | -2% | 9% | 9.5µM* | -10
O=C(N/N=C/c1ccc(N2CCOCC2)s1)c1ccccc1Cl | -23% | 1% | 2% | 24µM* | -24
CC(C)(C)OC(=O)N1CCC(c2c(C(=O)NCc3ccc4c(c3)OCO4)cnn2-c2ccc(F)cc2F)CC1 | -1% | · | · | · | ·
COc1cc(NC(=O)c2cc3c(=O)n(Cc4ccco4)ccc3nc2C)cc(OC)c1OC | 1% | · | · | · | ·
Cc1ccc(C(=O)c2nocc2C(=O)c2cccs2)cc1 | -7% | 3% | -8% | -11% | 7
COC(=O)/C=C/c1ccc2c(c1)OCO2 | -21% | 12% | -4% | -8% | -1
Cc1ccc(-n2c(CCc3nc4ccccc4[nH]3)n[nH]c2=S)cc1 | -2% | 1% | -35% | -30% | -58*
CCOc1cc(/C=C2\N=C(SC)SC2=O)cc([N+](=O)[O-])c1OC(C)=O | -18% | -6% | ? | ? | ?
O=C(N/N=C/c1ccncc1)C12CC3CC(CC(C3)C1)C2 | -25% | -1% | -5% | 38µM* | -6
O=S(=O)(NC[C@@H]1CCC[C@H](CNS(=O)(=O)c2c(F)cccc2F)C1)c1ccc2c(c1)OCCO2 | · | -5% | · | · | ·
Cc1ccc(CN2CCC(CNc3ncnc4onc(-c5ccc(F)cc5)c34)CC2)cc1 | -13% | · | · | · | ·
C/C(=N/NC(=O)c1ccc(Br)o1)c1cccc(NC(=O)c2ccc(C)o2)c1 | -4% | 1% | -30% | 7.5µM* | ?
O=C1C2=C(C(=O)c3ccccc31)C1O[C@](CCCCN3C(=O)c4ccccc4C3=O)(Cc3c1ccc1ccccc31)O2 | · | -8%[7.66 µM] | · | · | ·
COc1ccc(CC(=O)n2[nH]c(=O)ccc2=O)cc1OC | -9% | 12% | 22µM* | 6.7µM* | ?
CC(=O)c1cccc(-n2c(=O)c3c4c(sc3n(CC(=O)c3ccc(Cl)cc3)c2=O)CN(C(C)=O)CC4)c1 | -8% | · | · | · | ·
O=c1c2ccccc2sc2nc(C3CCCCC3)n(Cc3ccco3)c(=O)c12 | -21% | -1% | -22% | ? | ·
CCOc1ccccc1NC(=O)Cn1c(=O)n(Cc2ccc(OC)cc2)c(=O)c2oc3ccccc3c21 | 7% | · | · | · | ·
COc1cc(/C=C2\SC(=S)N(NS(=O)(=O)c3ccccc3)C2=O)ccc1O | ? | 2% | 50µM* | 25% | -61*
O=C(O)CN1C(=O)/C(=C\c2cc(Br)ccc2OCc2ccc(Cl)cc2)SC1=S | ? | -9% | 56µM* | 8.4µM* | ?

Screening results (PubChem)
